According to PubChem BioAssay (NCATS):
Results filed as inconclusive are left out. Activity calls are given as the source filed them. Calls come from the whole dose curve; as a rule, active = well fitted inhibition curve with a large enough effect; inconclusive = small, poorly fitted or top-dose-only effect; inactive = flat fitted curve, though single readings scatter.

Legend:
[1] = qHTS profiling for inhibitors of Plasmodium falciparum proliferation (AID 504749);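 note: 0% = DMSO vehicle and full inhibition = artemisinin control; nearly all actives have a fitted effect of over 60% in size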; conditions: P. falciparum in erythrocytes, SYBR Green DNA, 72 h, at 28.7 µM (top of the series)
Procedure, shortened: (§1)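 Quantitative HTS: compounds pinned into medium, infected erythrocytes added (0.3% parasitemia, 2.5% hematocrit), 72 h culture at 37 C under 5% CO2. Saponin/Triton lysis with SYBR Green I, overnight RT, then fluorescence read.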

3D7 = assay: as above; conditions: P. falciparum in erythrocytes, SYBR Green DNA, 72 h; series mostly up to 28.7 µM
Procedure, shortened: as §1

7G8 = assay: as above; conditions: P. falciparum in erythrocytes, SYBR Green DNA, 72 h; series mostly up to 28.7 µM
Procedure, shortened: as §1

AA1029 = assay: as above; conditions: P. falciparum in erythrocytes, SYBR Green DNA, 72 h; series mostly up to 28.7 µM
Procedure, shortened: as §1

AS120 = assay: as above; conditions: P. falciparum in erythrocytes, SYBR Green DNA, 72 h; series mostly up to 28.7 µM
Procedure, shortened: as §1

ATS189 = assay: as above; conditions: P. falciparum in erythrocytes, SYBR Green DNA, 72 h; series mostly up to 28.7 µM
Procedure, shortened: as §1

ATS95 = assay: as above; conditions: P. falciparum in erythrocytes, SYBR Green DNA, 72 h; series mostly up to 28.7 µM
Procedure, shortened: as §1

C2A = assay: as above; conditions: P. falciparum in erythrocytes, SYBR Green DNA, 72 h; series mostly up to 28.7 µM
Procedure, shortened: as §1

CP185 = assay: as above; conditions: P. falciparum in erythrocytes, SYBR Green DNA, 72 h; series mostly up to 28.7 µM
Procedure, shortened: as §1

CP191 = assay: as above; conditions: P. falciparum in erythrocytes, SYBR Green DNA, 72 h; series mostly up to 28.7 µM
Procedure, shortened: as §1

CP192 = assay: as above; conditions: P. falciparum in erythrocytes, SYBR Green DNA, 72 h; series mostly up to 28.7 µM
Procedure, shortened: as §1

CP194 = assay: as above; conditions: P. falciparum in erythrocytes, SYBR Green DNA, 72 h; series mostly up to 28.7 µM
Procedure, shortened: as §1

O=C(O)c1ccc(OCCn2ccnc2)cc1
inactive: activity, negative = inhibition ([1]; parasite line A) 13.9% | activity, negative = inhibition ([1]; parasite line B) 6.25% | Potency (3D7) | Potency (7G8) | Potency (AA1029) | Potency (AS120) | Potency (ATS189) | Potency (ATS95) | Potency (C2A) | Potency (CP185) | Potency (CP191) | Potency (CP192) | Potency (CP194)

CCCCCCCCCCCC(=O)N(CCO)CCO
inactive: activity, negative = inhibition ([1]; parasite line A) -3.5% | activity, negative = inhibition ([1]; parasite line B) 9.6% | Potency (3D7) | Potency (7G8) | Potency (AA1029) | Potency (AS120) | Potency (ATS189) | Potency (ATS95) | Potency (C2A) | Potency (CP185) | Potency (CP191) | Potency (CP192) | Potency (CP194)

CCCc1nc(C(C)(C)O)c(C(=O)OCc2oc(=O)oc2C)n1Cc1ccc(-c2ccccc2-c2nn[nH]n2)cc1
inactive: activity, negative = inhibition ([1]; parasite line A) -15.7% | activity, negative = inhibition ([1]; parasite line B) -20.3% | Potency (3D7) | Potency (7G8) | Potency (AA1029) | Potency (AS120) | Potency (ATS189) | Potency (ATS95) | Potency (C2A) | Potency (CP185) | Potency (CP191) | Potency (CP192) | Potency (CP194)

FC(F)(F)C(F)(F)C(F)(F)C(F)(F)C(F)(F)F
inactive: activity, negative = inhibition ([1]; parasite line A) 11% | activity, negative = inhibition ([1]; parasite line B) 17.9% | Potency (3D7) | Potency (7G8) | Potency (AA1029) | Potency (AS120) | Potency (ATS189) | Potency (ATS95) | Potency (C2A) | Potency (CP185) | Potency (CP191) | Potency (CP192) | Potency (CP194)

[O-][N+](=Nc1ccccc1)c1ccccc1
inactive: activity, negative = inhibition ([1]; parasite line A) -5.95% | activity, negative = inhibition ([1]; parasite line B) -6.73% | Potency (3D7) | Potency (7G8) | Potency (AA1029) | Potency (AS120) | Potency (ATS189) | Potency (ATS95) | Potency (C2A) | Potency (CP185) | Potency (CP191) | Potency (CP192) | Potency (CP194)

O=C(NNCNNC(=O)c1ccncc1)c1ccncc1
inactive: activity, negative = inhibition ([1]; parasite line A) 1.43% | activity, negative = inhibition ([1]; parasite line B) 9.6% | Potency (3D7) | Potency (7G8) | Potency (AA1029) | Potency (AS120) | Potency (ATS189) | Potency (ATS95) | Potency (C2A) | Potency (CP185) | Potency (CP191) | Potency (CP192) | Potency (CP194)

CN(Cc1ccccc1)Cc1ccccc1
inactive: activity, negative = inhibition ([1]; parasite line A) 9.08% | activity, negative = inhibition ([1]; parasite line B) -0.726% | Potency (3D7) | Potency (7G8) | Potency (AA1029) | Potency (AS120) | Potency (ATS189) | Potency (ATS95) | Potency (C2A) | Potency (CP185) | Potency (CP191) | Potency (CP192) | Potency (CP194)

NCCO/C=C/[C@H](N)C(=O)O
inactive: activity, negative = inhibition ([1]; parasite line A) 6.56% | activity, negative = inhibition ([1]; parasite line B) 15.6% | Potency (3D7) | Potency (7G8) | Potency (AA1029) | Potency (AS120) | Potency (ATS189) | Potency (ATS95) | Potency (C2A) | Potency (CP185) | Potency (CP191) | Potency (CP192) | Potency (CP194)

NC(N)=O
inactive: activity, negative = inhibition ([1]; parasite line A) 0.0876% | activity, negative = inhibition ([1]; parasite line B) -2.3% | Potency (3D7) | Potency (7G8) | Potency (AA1029) | Potency (AS120) | Potency (ATS189) | Potency (ATS95) | Potency (C2A) | Potency (CP185) | Potency (CP191) | Potency (CP192) | Potency (CP194)

OCC1(CO)COC(C(Cl)(Cl)Cl)OC1
inactive: activity, negative = inhibition ([1]; parasite line A) 2.06% | activity, negative = inhibition ([1]; parasite line B) 5.66% | Potency (3D7) | Potency (7G8) | Potency (AA1029) | Potency (AS120) | Potency (ATS189) | Potency (ATS95) | Potency (C2A) | Potency (CP185) | Potency (CP191) | Potency (CP192) | Potency (CP194)

CCCOC(=O)c1ccccc1O
inactive: activity, negative = inhibition ([1]; parasite line A) 3.1% | activity, negative = inhibition ([1]; parasite line B) 6.22% | Potency (3D7) | Potency (7G8) | Potency (AA1029) | Potency (AS120) | Potency (ATS189) | Potency (ATS95) | Potency (C2A) | Potency (CP185) | Potency (CP191) | Potency (CP192) | Potency (CP194)

O=[n+]1ccn([O-])c2ccccc21
inactive: activity, negative = inhibition ([1]; parasite line A) 14.9% | activity, negative = inhibition ([1]; parasite line B) 3.55% | Potency (3D7) | Potency (7G8) | Potency (AA1029) | Potency (AS120) | Potency (ATS189) | Potency (ATS95) | Potency (C2A) | Potency (CP185) | Potency (CP191) | Potency (CP192) | Potency (CP194)

O=P(O)(O)OP(=O)(O)OP(=O)(O)O
inactive: activity, negative = inhibition ([1]; parasite line A) -4.84% | activity, negative = inhibition ([1]; parasite line B) 8.54% | Potency (3D7) | Potency (7G8) | Potency (AA1029) | Potency (AS120) | Potency (ATS189) | Potency (ATS95) | Potency (C2A) | Potency (CP185) | Potency (CP191) | Potency (CP192) | Potency (CP194)

O=S(=O)(O)CC(S)CS (configuration not stated)
inactive: activity, negative = inhibition ([1]; parasite line A) 14.3% | activity, negative = inhibition ([1]; parasite line B) -2.53% | Potency (3D7) | Potency (7G8) | Potency (AA1029) | Potency (AS120) | Potency (ATS189) | Potency (ATS95) | Potency (C2A) | Potency (CP185) | Potency (CP191) | Potency (CP192) | Potency (CP194)
